Assay results reported in PubChem BioAssay AID488896 (Broad Institute, 2010).
Out of some 320,000 compounds screened, about 3,100 (0.97%) were called active. What follows is part of a selection rich in actives, with near analogues and random picks from the rest. Unmarked numbers belong to inactive results.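 How the source made its calls: active means mean replicate inhibition of at least 70% and a set share of replicates each scoring 70 or more; inconclusive means meets just one of the two criteria; inactive means fails both criteria.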

These compounds were tested against Scavenger receptor class B member 1 (Mus musculus) (UniProt Q61009) (assay: inhibitors of SR-BI mediated HDL lipid uptake, primary screen, ldlA[mSR-BI] cells, fluorescence, single point (AID 488896;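 further: 0% = median of neutral control wells and 100% = median of positive control wells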)). Details: ldlA[mSR-BI] CHO cells, DiI-HDL uptake fluorescence, 3 h; at 12.5 µM; active compounds read high.
Chain of Scavenger receptor class B member 1 (Mus musculus) (Q61009 whole entry, looked up): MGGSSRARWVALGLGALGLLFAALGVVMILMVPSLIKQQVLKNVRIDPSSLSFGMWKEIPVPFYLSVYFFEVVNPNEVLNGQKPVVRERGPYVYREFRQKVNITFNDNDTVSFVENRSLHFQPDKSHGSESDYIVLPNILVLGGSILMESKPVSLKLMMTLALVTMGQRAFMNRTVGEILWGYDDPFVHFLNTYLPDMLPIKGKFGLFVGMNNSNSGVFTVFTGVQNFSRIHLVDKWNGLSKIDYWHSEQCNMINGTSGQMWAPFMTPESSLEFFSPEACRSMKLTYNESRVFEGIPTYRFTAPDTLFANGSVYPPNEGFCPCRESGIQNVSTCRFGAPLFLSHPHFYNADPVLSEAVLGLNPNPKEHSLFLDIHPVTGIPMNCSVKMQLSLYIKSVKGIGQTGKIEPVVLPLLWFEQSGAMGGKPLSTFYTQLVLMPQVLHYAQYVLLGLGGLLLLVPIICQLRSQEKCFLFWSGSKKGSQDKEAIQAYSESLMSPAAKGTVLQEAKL

| Compound | inhibition |
| --- | --- |
| c1ccc(-c2nnc(N3CCOCC3)c3ccccc23)cc1 | 27.8% |
| CCC1(C)COC(c2ccc(OC)c(OC)c2)OC1 (stereo not drawn) | -11.4% |
| O=C1OC(Oc2ccc(Br)cc2)(c2ccccc2)c2ccccc21 (stereo not drawn) | 0.981% |
| COc1ccc(NC(=O)c2cc3nc(-c4ccccc4)cc(C)n3n2)cc1OC | -10.7% |
| C(=N\N1CCN(c2ccccn2)CC1)/C1=C(N2CCOCC2)C(=C/c2ccccc2)/CC1 | 95.8% (active) |
| O=C1OC(Cc2ccccc2)C(c2ccccc2)C1=O (stereo not drawn) | -5.71% |
| CC(=O)Nc1ccc(-c2csc(NC=C3C(=O)OC(C)(C)OC3=O)n2)cc1 | 4.07% |
| N#CC1(Nc2ccc(-c3ccc(Cl)cc3)cc2)CCCC1 | 5.44% |
| CN(C(=O)c1cccc(NC(=O)Cc2ccc(NC(=O)C3CCN(C(=O)C4CCCCC4)CC3)cc2)c1)C1CCC1 | 28.2% |
| COc1cc(O)c2c(=O)c3c(O)c(O)ccc3oc2c1OC | 10.1% |
| COc1ccc(CNC(=O)CN2C(=O)c3ccccc3S2(=O)=O)cc1 | -16.4% |
| O=C(N/N=C/c1ccoc1)c1ccc(Cl)cc1Cl | -28.2% |
| CC(=NNC(=O)c1ccncc1)c1ccc(Cl)c(Cl)c1 | 6.02% |
| CCOc1ccccc1NC(=O)Nc1cc(OC)ccc1OC | 76.1% (active) |
| C=C(C)CNc1cc(S(=O)(=O)N2CCOCC2)ccc1Oc1ccccc1 | 10.5% |
| Cc1cc([N+](=O)[O-])ccc1NC(=O)c1ccc(NC(=O)C(C)C)cc1 | 74.9% (active) |
| COc1ccc(C(=O)NCCCN2CCOCC2)cc1Br | -15.8% |
| O=C(Nc1cccc(S(=O)(=O)N2CCCCC2)c1)c1ccc2c(c1)OCO2 | 8.54% |
| COc1ccc(C(CNC(=O)c2cccc(S(=O)(=O)Nc3ccc(Br)cc3)c2)N(C)C)cc1 (stereo not drawn) | -24.3% |
| Cc1cccc(NC(=S)N2CCC(C(=O)c3ccc(F)cc3)CC2)c1 | 14.1% |
| CSCCC(NC(=O)COc1ccccc1)C(=O)N1CCN(c2cccc(C(F)(F)F)c2)CC1 (stereo not drawn) | 13.3% |
| CCN(CC)CCCC(C)n1c2nc(=O)[nH]c(=O)c-2nc2cc(Cl)ccc21 (stereo not drawn) | 9.9% |
| O=C(Nc1ccc(C(=O)O)cc1)/C(=C/c1ccc([N+](=O)[O-])cc1)NC(=O)c1ccccc1 | -3.79% |
| CCC(=O)N1CCc2cc(Br)c(S(=O)(=O)NCCN3CCCCC3CC)cc21 (stereo not drawn) | 11.6% |

| Compound | inhibition |
| --- | --- |
| N#Cc1c(NC(=O)c2ccc(N3CCOCC3)c([N+](=O)[O-])c2)sc2c1CCCC2 | 83.7% (active) |
| CCOc1ccc(NC(=O)c2ccc(NC(=O)COC(=O)c3ccc(NC(=O)CC#N)cc3)cc2)cc1 | 57.5% |
| COc1ccc(CNC(=O)COC(=O)C2=Cc3ccccc3OC2)cc1 | -3.54% |
| CN(C)c1ccc(C(=S)N2CCN(C(=S)Nc3ccc(Cl)cc3)CC2)cc1 | 95% (active) |
| COc1ccc(NC(=O)CCC(=O)Nc2cc(OC)c(NC(=O)c3ccco3)cc2OC)c(OC)c1 | 58.1% |
| COc1ccc2sc(-c3ccc(S(C)(=O)=O)cc3)c(C#Cc3cncn3C)c2c1 | 13.9% |
| COCCN(C(=O)C(C)N1C(=O)c2ccccc2C1=O)c1c(N)n(CC(C)C)c(=O)[nH]c1=O (stereo not drawn) | -16.4% |
| O=S1(=O)CCOC[C@H](Cc2ccccc2)N1Cc1ccccc1Br | -16.4% |
| COc1ccc2oc(C(=O)OCC(=O)N(CC(C)C)c3c(N)n(Cc4ccccc4)c(=O)[nH]c3=O)c(C)c2c1 | 71% (active) |
| CC1=CC(C)(C)N(C(=O)CSc2nccn2C)c2cc(C)ccc21 | -2.67% |
| Cc1cc([N+](=O)[O-])ccc1NS(=O)(=O)c1ccccc1 | -11.2% |
| Cc1c(NC(=O)c2cc(-c3ccc(Cl)s3)nc3ccccc23)c(=O)n(-c2ccccc2)n1C | 95.8% (active) |
| Cc1ccc(C(=O)O)c(NC=O)c1OCc1ccccc1 | -19.3% |
| Oc1[nH]c2ccccc2c1N=Nc1c(F)c(F)c(F)c(F)c1F | 15.7% |
| CC(C)C[C@H]1CN([C@@H](CC(C)C)CN2CCC[C@@H]2CN2C(=O)C(=O)NC[C@@H]2Cc2ccccc2)C(=O)C(=O)N1CCc1ccccc1 | 20.9% |
| C/C(CC(=O)NC(C)c1ccccc1)=N\NC(N)=S (stereo not drawn) | 86.3% (active) |
| C=CCn1c(=O)n(C)c2c(=O)n(C)c(=O)n(C)c21 | 1.14% |
| CCc1c(Nc2ccccc2Cl)nc(N)[nH]c1=O | -15.3% |
| C[C@H](O)[C@@H]1C(=O)N2CCc3ccc(N4CCOCC4)cc3[C@@H]2C[C@@H]1N(C)C(=O)C(C)(C)C | -2.83% |
| Cc1ccc(-n2c(SCC(=O)N/N=C/C=C/c3ccccc3[N+](=O)[O-])nc3ccccc3c2=O)cc1 | 74% (active) |
| CC(C)Cc1nnc(N)s1 | -10.1% |
| COc1ccc(OCC(=O)Nc2ccc(N3CCC(C)CC3)cc2)cc1 | 65.5% |
| Cn1c(=S)sc2ccc3ccccc3c21 | 5.87% |
| Cc1ccc(-n2c(SCC(=O)Nc3ncc(Cl)cc3Cl)nc3ccccc32)cc1 | 78.1% (active) |

| Compound | inhibition |
| --- | --- |
| Cc1ccc(OCC(=O)Nc2ccc(N3CCN(C(=O)c4ccco4)CC3)cc2)c(C)c1 | 78% (active) |
| COC(=O)C(C)Sc1ccc2nnc(-c3cccc(F)c3)n2n1 (stereo not drawn) | -12.2% |
| COc1ccc2c(c1)c(=Cc1ccc(N(C)C)cc1)c1cc(-c3ccccc3)[n+](C)n12 | -63.4% |
| CC1(C)Cc2cccc(OCC(=O)N3CCN(c4ccc([N+](=O)[O-])cc4)CC3)c2O1 | 71.3% (active) |
| NC(=O)c1ccc(N2CCCC2)nc1 | -0.443% |
| O=C1COc2c1ccc(O)c2O | -17.3% |
| Cc1ccc(NC(=O)c2ccc(S(=O)(=O)NCC3CCCO3)cc2)cc1C (stereo not drawn) | 51.6% |
| CCn1c2ccccc2c2cc(NC(=O)COC(=O)c3cc(S(=O)(=O)N4CCCCC4)ccc3Cl)ccc21 | 77.1% (active) |
| Cc1ccc(C(=O)Nc2ccc3c(c2)OCCO3)cc1S(=O)(=O)N1CCOCC1 | 50.5% |
| O=S1(=O)CSCS(=O)(=O)C1 | -19.5% |
| COc1ccc2nc(N3C(=O)C(O)=C(C(=O)c4ccco4)C3c3ccco3)sc2c1 (stereo not drawn) | -2.11% |
| O=C(NCC1(N2CCCCC2)CCCCC1)c1cccc(S(=O)(=O)Nc2ccccc2Cl)c1 | -8.99% |
| COc1ccc(-c2c(C)cc3oc(=O)cc(-c4ccccc4)c3c2C)cc1F | 68.3% |
| CC(=O)c1ccc(NC(=O)C(C)OC(=O)c2ccc(NS(=O)(=O)c3ccc4[nH]c(=O)[nH]c4c3)cc2)cc1 (stereo not drawn) | 18.7% |
| CCC(=O)Nc1nc(C)c(C(=O)Nc2cccc(Cl)c2)s1 | 49.6% |
| COC(=O)c1c(NC(C)=O)sc(C(=O)Nc2ccccc2OC)c1C | 71.5% (active) |
| COc1cccc(C(=O)Nc2ccc(N3CCCC3)cc2)c1 | 80.4% (active) |
| Cc1ccc(Nc2c(O)nc[nH]c2=O)cc1C | 4.84% |
| O=C1/C(=C\c2ccc(O)cc2)CCC1CNc1ccc(Cl)cc1 (stereo not drawn) | 18.3% |
| O=C(N/N=C/c1sc(N2CCCCC2)nc1-c1cccs1)c1cccnc1 | 76.7% (active) |
| O=C(NNC(=O)c1ccccc1O)c1ccccc1O | 124% (active) |
| NC(=O)c1ncn([C@@H]2O[C@H](CNCc3cnc(N4CCOCC4)s3)[C@@H](O)[C@H]2O)n1 | 12% |
| O=[N+]([O-])c1cccc(C=NN=Cc2ccccc2O)c1 | 45.3% |
| CCCCC(=O)N/N=C(\C)CC(=O)Nc1cc(Cl)ccc1OC | 27.7% |

| Compound | inhibition |
| --- | --- |
| NNC(=O)c1ccc(Cl)cc1Cl | -14.8% |
| CCOc1ccc(C(C)=O)cc1COC(=O)CNC(=O)c1cccs1 | 72.6% (active) |
| COc1cccc(C(=O)NCCS(=O)(=O)NCC2CCCO2)c1 (stereo not drawn) | -26.7% |
| Cc1ccc(N=C2SCCCN2C(=O)c2cccc(N3C(=O)CCC3=O)c2)cc1Cl | 32.4% |
| Cc1ccc2occ(/C=N/NC(=O)c3ccccc3C)c(=O)c2c1 | -16.4% |
| Cc1ccc(OCC(=O)NC(C)c2ccccc2)cc1C (stereo not drawn) | 0.888% |
| O=C(NCC1CCCCC1)NCC1CCCCC1 | -12.9% |
| COC(=O)c1cnc(Nc2cc(C)ccc2OC)c2ccccc12 | 11.3% |
| CCCCN(C(=O)CSCc1ccc(C)cc1)c1c(N)n(Cc2ccccc2)c(=O)[nH]c1=O | 7.84% |
| NS(=O)(=O)c1cccc(NC(=O)CSc2nc3ccccc3n2-c2ccccc2)c1 | 23.7% |
| C#CCOCCOCCOCCNc1nc(N2CCN(C(=O)Cn3cc(CCO)nn3)CC2)nc(N2CCN(C(=O)[C@H](CCCCN)n3cc(CCCC)nn3)CC2)n1 | -18.7% |
| CCOc1ccc(-n2c(SCC(=O)Nc3cc(C(=O)O)ccc3Cl)nc3ccccc3c2=O)cc1 | -14% |
| Cc1cccc(NC(=O)c2cc([N+](=O)[O-])ccc2N2CCN(C)CC2)c1 | 13.3% |
| O=C(NNc1c2ccccc2nc2ccccc12)c1cc2ccccc2cc1O | 117% (active) |
| CC[C@]12c3[nH]c4cc(CCC(=O)N(C)C)ccc4c3CCN1C(=O)[C@@H](CC(=O)NCc1ccco1)C[C@@H]2C(=O)N1CCN(C(=O)c2ccco2)CC1 | 2.87% |
| CCOc1ccc(-c2nnn(CC(=O)N3CCN(c4ccc(OC)cc4)CC3)n2)cc1OCC | 82% (active) |
| C[n+]1cccc(C(=O)O)c1 | -14.9% |
| Cc1cc(C)c(C=NNc2nc3c([nH]2)c(=O)n(C)c(=O)n3C)c(C)c1 | -12.4% |
| COc1ccc(S(=O)(=O)N2CCc3ccccc32)cc1C(=O)Nc1cc(S(C)(=O)=O)ccc1Cl | 27.5% |
| COc1cc(NC(=O)COc2ccccc2Cl)ccc1NC(=O)C(C)C | 49.8% |
| Cc1cccc(NC(=O)c2cccc(S(=O)(=O)N3CCCC3)c2)n1 | 26.2% |
